Source: PubChem BioAssay (National Center for Advancing Translational Sciences (NCATS))
An excerpt weighted towards active compounds, which were near 6.5% of everything screened.
IL-1B inflam inh: inflammasome signaling inhibition, IL-1 beta readout; 360,000 compounds, 4.7% hits; activity change, % at 57.5 µM; THP-1 LPS/ATP IL-1B secretion, AlphaLISA, 16 h; stronger effect = lower value; in the data active = activity change below about -50%; inconclusive = mostly about -30% to -49%
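Secreted IL-1B measured by AlphaLISA bead assay after 16 h compound exposure of THP-1 cells; compounds (final up to 57.5 uM) added 1 h before LPS (250 ng/mL) and ATP (1.25 mM) stimulation; lower signal means less secretion.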
TGFb inhibitor: inhibitors of TGF-b signaling; HepG2 CAGA-GFP TGF-b/SMAD3 reporter, GFP fluorescence, 18 h; TGF-beta stimulated, 500 pg/mL final; Potency, µM (doses to about 46.1 µM), actives largely listed as inhibitors; 410,000 compounds, 1.2% hits; AID 588855; note: nearly all actives have a fitted effect of over 65% in size
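HEPG2 CAGA-GFP cells (1000/well, DMEM with 1% FBS) were pre-incubated 2 h at 37 degrees C, given compound by pin tool, then stimulated with TGF-beta at 500 pg/mL final for 18 h before per-cell GFP fluorescence imaging.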
Giardia kill: Giardia lamblia killing; Giardia lamblia trophozoite viability; activity change, % at 7.66 µM, hits read low; 340,000 compounds, 0.15% hits; AID 540267; in the data active = activity change below about -80%; inconclusive = between about -30% and that limit;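 note: parasites exposed to compound for two days anaerobically before the ATP read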
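Media and compound were dispensed first, then trophozoites at 100 cells/well; plates sat 48 hrs at 37 deg C without oxygen before ATP luminescence reagent was added and read after 15-30 min at room temperature.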
HT1080-NT tox: kills 2HG-producing HT-1080-NT fibrosarcoma cells. 360,000 compounds, 1.6% hits. Potency, µM (highest dose often 46.1 µM), usual class: cytotoxic. HT-1080-NT fibrosarcoma viability, CellTiter-Glo ATP luminescence, 48 h;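 note: NT is the 2HG producing partner of a matched IDH1 knockdown line; nearly all actives have a fitted effect of over 55% in size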
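Fibrosarcoma NT cells, 750 per well in 5% FBS RPMI, were exposed to compound for 48 hours. Viability: CellTiter-Glo luminescence.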
HepG2 viability: HepG2 cytotoxicity, counter-screen for TGF-b inhibitors | HepG2 CAGA-GFP viability, ATP luminescence, 18 h | Potency, µM (titrated, usually from 46.1 µM), usual class: cytotoxic | 410,000 compounds, 0.76% hits | AID 588856
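HepG2 CAGA-GFP cells (1000/well, DMEM with 1% FBS) received compound, then TGF-beta at 500 pg/mL final, and were incubated 18 hours at 37 degrees C. Viability was read by CellTiter-Glo luminescence. Media-only wells were set as complete cell-killing and DMSO as no toxicity.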
HT1080 IDH1KD tx: kills HT-1080 cells with IDH1 knockdown. HT-1080 IDH1 knockdown viability, ATP luminescence, 48 h. Potency, µM (doses to about 46.1 µM), most hits filed as cytotoxic. 360,000 compounds, 2% hits. AID 686971
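Knockdown cells (IDH1KD HT-1080) received compounds 2 h after plating at 750 cells/well and were kept 48 h at 37 °C in 5% FBS RPMI. A CellTiter-Glo luminescence read gave % activity for curve fitting.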
A number is an active result; – = inactive; ? = inconclusive; · = no result given. Unless noted, calls come from the whole dose curve; as a rule, active = well fitted curve in the direction sought with a large enough effect; inconclusive = small, poorly fitted or top-dose-only effect, or another doubt; inactive = no such curve, though single readings can be large; an effect the other way counts as inactive or inconclusive.

SMILES | IL-1B inflam inh | TGFb inhibitor | Giardia kill | HT1080-NT tox | HepG2 viability | HT1080 IDH1KD tx
COC(=O)c1cc2oc(C)cc2n1CC(=O)Nc1cc(Cl)ccc1OC | · | – | · | · | – | ·
Cc1nc2c(C(=O)NCCc3ccc(Cl)cc3)c[nH]n2c(=O)c1Cc1ccccc1F | · | 12.6µM | · | · | 15.8µM | ·
Cc1ccc(Cl)cc1N1CCN(C(=O)c2noc(C(C)C)c2[N+](=O)[O-])CC1 | -81 | – | – | ? | – | ?
COc1ccccc1NC(=O)CN1CCCCCC1 | – | – | – | – | – | –
Cc1cc2cc(CN(CCN(C)C)C(=S)NCc3ccco3)c(=O)[nH]c2cc1C | -79.8 | – | – | ? | – | ?
CN(Cc1ccccc1)C(=O)c1cccc(NC(=O)Cc2ccc(NC(=O)C3CCN(C(=O)C4CCCC4)CC3)cc2)c1 | – | – | – | – | – | –
Cc1ccc(OCC(O)Cn2c(=N)n(Cc3ccccc3)c3ccccc32)cc1 (configuration not stated) | -90 | ? | – | – | 13µM | 18µM
O=C(CCn1c(=O)sc2ccccc21)NCCCn1ccnc1 | – | – | – | – | – | –
COc1ccc(-c2sc3ccccc3c2-c2ccc(OCCN(C)C)cc2)cc1 | – | ? | – | 23µM | – | ?
CCC1(C(=O)c2ccccc2)C(c2ccc([N+](=O)[O-])cc2)C1(C(=O)OC)C(=O)OC (configuration not stated) | – | – | – | – | – | –
CCc1ccc(-n2c(SCc3ccccc3C)nc3[nH]ncc3c2=O)cc1 | · | · | · | · | 22µM | ·
O=[N+]([O-])c1cccc(-c2csc(N/N=C/c3cccc(O)c3)n2)c1 | -168 | – | – | ? | – | 18µM
CN(C)S(=O)(=O)c1cccc(NC(=O)c2cccc(NS(=O)(=O)c3ccccc3)c2)c1 | -60 | ? | – | ? | – | ?
C/C(=N\NC(=O)c1cc(-c2cccc([N+](=O)[O-])c2)n[nH]1)c1ccccc1O | – | ? | – | ? | – | 23.1µM
C#CCOCCOCCOCCNc1nc(N2CCN(C(=O)C([C@@H](C)O)n3cc([C@@H](N)CCCCN)nn3)CC2)nc(N2CCN(C(=O)[C@H](CO)n3cc([C@@H](N)C(C)C)nn3)CC2)n1 (some centres not stated) | – | ? | – | – | – | –
CCCn1c(SCC(=O)Nc2ccccc2C(=O)OC)nc2c1c(=O)n(C)c(=O)n2C | – | – | – | – | – | –
Cc1ccc(C(=O)Nc2ccncc2)cc1[N+](=O)[O-] | -55 | – | – | – | – | –
Clc1cccc(Cc2c(-c3cccc(Cl)c3)nc3ccc(Br)cn23)c1 | – | 14µM | · | – | – | ?
CCOc1ccc(C2=Nn3c(nnc3-c3cccnc3)SC2)cc1 | – | – | – | – | – | –
COc1cccc(CN2CCN(Cc3ccon3)CC2CCO)c1 (configuration not stated) | – | – | – | – | – | –
CCOC(=O)C1CCN(C(=O)c2cc(S(=O)(=O)N3CCOCC3)c(Cl)cc2Cl)CC1 | – | – | – | – | – | –
CCOC(=O)C1=C(C)n2c(s/c(=C/c3cccc([N+](=O)[O-])c3)c2=O)=NC1c1ccc(O)c(OC)c1 (configuration not stated) | -78 | – | – | – | – | ?
CCc1ccccc1NC(=O)Cn1c2ncccc2c(=O)n1-c1ccccc1 | · | – | · | · | – | ·
CCN(CC)CCCNC(=O)c1cc(-c2ccc(O)cc2)on1 | – | ? | – | – | – | –
O=C(c1cccs1)N1CCN(c2nnc(-c3ccccc3)c3ccccc23)CC1 | -87 | – | – | – | – | –
SMILES | IL-1B inflam inh | TGFb inhibitor | Giardia kill | HT1080-NT tox | HepG2 viability | HT1080 IDH1KD tx
Cn1nnc(NC(=S)NC(=O)Cc2ccccc2)n1 | – | – | – | – | – | –
COC(=O)[C@@H](Cc1c[nH]c2ccccc12)NC(=O)c1cc(=O)[nH]c2ccccc12 | -99 | – | – | – | – | –
COc1ccccc1NC(=O)CN1CCOCC1 | – | – | – | – | 7.9µM | –
Cc1cc(C)c(NC(=O)COC(=O)c2cccc3c2C(=O)c2ccccc2C3=O)c(C)c1 | ? | ? | – | – | – | –
CSc1cccc(NC(=S)N(CCCN2CCCC2)Cc2cccn2Cc2ccc(Cl)cc2)c1 | ? | ? | – | 18µM | – | ?
COc1ccc(N2CCC(CNC(=S)Nc3cccc(C)c3)C2)cc1 (configuration not stated) | -77 | – | – | – | – | –
CCCCN(Cc1ccc(Cl)c(Cl)c1)c1ccc(Br)cn1 | · | · | – | – | · | –
Cc1cccc(Nc2nc(N)c([N+](=O)[O-])c(NCc3ccccc3)n2)c1 | · | ? | – | ? | 22µM | 16µM
CCC(=O)Nc1ccc2c(c1)ncn2-c1ccccc1C | – | – | – | – | – | –
Fc1ccc(-c2nc(-c3cccs3)[nH]c2-c2ccc(F)cc2)cc1 | -63 | 14µM | – | – | – | –
C=C1CCC[C@]2(C)C[C@H]3OC(=O)C(CNCC(C)C)[C@H]3CC12 (some centres not stated) | -69 | ? | – | ? | – | ?
Cn1c(SCc2ccc(C(C)(C)C)cc2)nnc1C1COc2ccccc2O1 (configuration not stated) | – | 22µM | – | – | – | ?
O=C(CC1Oc2ccccc2NC1=O)NCCCN1CCOCC1 (configuration not stated) | – | – | – | – | – | –
CC(=O)O[C@H]1C(=O)[C@@]2(C)C([C@H](OC(=O)c3ccccc3)[C@]3(O)C[C@H](OC(=O)[C@H](O)[C@@H](NC(=O)c4ccccc4)c4ccccc4)C(C)=C1C3(C)C)[C@]1(OC(C)=O)CO[C@@H]1C[C@H]2O (some centres not stated) | – | ? | ? | ? | – | 0.184µM
COc1ccccc1NC(=O)CSc1nc(O)cc(=O)n1C | – | – | – | – | – | –
O=C(NC1CCCc2ccccc21)c1ccccc1 (configuration not stated) | – | – | – | – | – | –
COc1ccc(C2=NN(CN3C(=O)C(=O)c4ccccc43)C(c3ccc(C)cc3)C2)cc1 (configuration not stated) | – | – | – | – | – | –
CN(C)c1nc(N/N=C\c2ccc(Cl)c([N+](=O)[O-])c2)nc(Nc2ccc(F)cc2)n1 | -89.5 | ? | – | ? | – | ?
CN(C)S(=O)(=O)c1ccc2nc(NC(=O)c3cccnc3)sc2c1 | – | – | – | – | – | –
Cc1nn(C)c2ncc(C(=O)c3cc(F)ccc3O)cc12 | – | ? | – | – | – | –
COc1ccccc1-c1sc2cc3c(cc2c1-c1ccc(OCCN2CCCCC2)cc1)OCO3 | ? | ? | – | ? | 10µM | ?
